PubChem BioAssay AID1028 (SRMLSC, 2008)
Measured potencies and affinities stand elsewhere.

These compounds were tested against diphosphomevalonate decarboxylase (Streptococcus pneumoniae D39) (UniProt Q9FD53) (assay: S. pneumoniae DPM-DC inhibition retest, confirmation, biochemical, cuvette format, coupled NADH fluorescence (AID 1028)). Conditions: purified DPM-DC, rate, at 50 µM, hits give high values;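 active means enzyme inhibitor confirmed by dose series, half-maximal inhibitory concentration at most 40 µM; inactive means the rest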.

inhibition, inactive:
COc1ccc2oc(-c3cccc(N)c3)nc2c1 -0.79%, c1ccc(-c2nc3ccccc3o2)cc1 2.96%, COc1ccc(OC)c(-c2nc3cc(OC)ccc3o2)c1 2.12%, Cc1ccc(C)c(-c2nc3c(N)cccc3o2)c1 6.19%, O=C(NC1CC1)c1ccccc1-n1sc2ccccc2c1=O 8%, COc1ccc(-c2nc3cc(N)ccc3o2)cc1 13.2%, COc1ccc2oc(-c3cccc([N+](=O)[O-])c3)nc2c1 7.59%, Nc1ccc2oc(-c3cccc(F)c3)nc2c1 10.4%, COc1ccc2nc(-c3ccccc3C)oc2c1 4.59%, Clc1cccc(-c2nc3ccccc3o2)c1 1.68%, O=C(c1ccccc1-n1sc2ccccc2c1=O)N1CCCCC1 16.1%, Cc1ccc(C)c(-c2nc3cc([N+](=O)[O-])ccc3o2)c1 1.75%, Cc1ccc(C)c(-c2nc3ccc(N)cc3o2)c1 13%, COc1ccc(OC)c(-c2nc3cc(N)ccc3o2)c1 10.3%, COc1ccc2oc(-c3ccc(F)cc3)nc2c1 1.68%, Nc1ccc2oc(-c3ccc(F)cc3)nc2c1 13.4%, Nc1ccc2oc(-c3ccc(Cl)cc3)nc2c1 12.8%, Nc1ccc2oc(-c3cccc(Cl)c3)nc2c1 8.07%, COc1ccc2oc(-c3ccc(N)cc3)nc2c1 7.74%, COc1ccc2oc(-c3cccc(C)c3)nc2c1 2.37%, Cc1ccccc1-c1nc2ccccc2o1 1.75%, COc1ccccc1-c1nc2ccccc2o1 6.39%, CCCN(CCC)C(=O)c1ccccc1-n1sc2ccccc2c1=O 14.3%, Cc1ccc(-c2nc3cc(N)ccc3o2)cc1F 16%
